# What was measured:
# Test in all cases: SPOT peptide array binding signal intensity (averaged, normalized) (arbitrary units (background-subtracted, floor 0; scale differs between SH3 domains)); higher = stronger binding of the SH3 domain to the peptide
# AgAbp1 = target: AgAbp1
# Procedure, shortened: (§1)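 Four yeast species supplied the SH3 domains, which were expressed as GST fusions in E. coli BL21(DE3) and purified on glutathione Sepharose. Incubation with cellulose membranes carrying synthetic 15-mer peptides, cysteines exchanged for serines, ran overnight at 4°C at 10 μg/ml in TBS-based blocking buffer. Binding signal is reported as normalized, background-subtracted spot intensity averaged over replicates, in arbitrary units not shared between domains.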
# AgBbc1 = target: AgBbc1
# Procedure, shortened: as §1
# AgBem1-D1 = target: AgBem1-D1
# Procedure, shortened: as §1
# AgBzz1-D1 = target: AgBzz1-D1
# Procedure, shortened: as §1
# AgBzz1-D2 = target: AgBzz1-D2
# Procedure, shortened: as §1
# AgCyk3 = target: AgCyk3
# Procedure, shortened: as §1
# AgFus1 = target: AgFus1
# Procedure, shortened: as §1
# AgHof1 = target: AgHof1
# Procedure, shortened: as §1
# AgHse1 = target: AgHse1
# Procedure, shortened: as §1
# AgLsb1 = target: AgLsb1
# Procedure, shortened: as §1
# AgLsb4 = target: AgLsb4
# Procedure, shortened: as §1
# AgMyo5 = target: AgMyo5
# Procedure, shortened: as §1
# AgNbp2 = target: AgNbp2
# Procedure, shortened: as §1
# AgRvs167 = target: AgRvs167
# Procedure, shortened: as §1
# AgSho1 = target: AgSho1
# Procedure, shortened: as §1
# AgSla1-D1-D2 = target: AgSla1-D1-D2
# Procedure, shortened: as §1
# AgSla1-D3 = target: AgSla1-D3
# Procedure, shortened: as §1
# CaAbp1-D1 = target: CaAbp1-D1
# Procedure, shortened: as §1
# CaAbp1-D2 = target: CaAbp1-D2
# Procedure, shortened: as §1
# CaBbc1 = target: CaBbc1
# Procedure, shortened: as §1
# CaBem1-D1 = target: CaBem1-D1
# Procedure, shortened: as §1
# CaBzz1-D1 = target: CaBzz1-D1
# Procedure, shortened: as §1
# CaBzz1-D2 = target: CaBzz1-D2
# Procedure, shortened: as §1
# CaCyk3 = target: CaCyk3
# Procedure, shortened: as §1
# CaFus1 = target: CaFus1
# Procedure, shortened: as §1
# CaHof1 = target: CaHof1
# Procedure, shortened: as §1
# CaHse1 = target: CaHse1
# Procedure, shortened: as §1
# CaLsb1 = target: CaLsb1
# Procedure, shortened: as §1
# CaLsb4 = target: CaLsb4
# Procedure, shortened: as §1
# CaMyo5 = target: CaMyo5
# Procedure, shortened: as §1
# CaNbp2 = target: CaNbp2
# Procedure, shortened: as §1
# CaRvs167 = target: CaRvs167
# Procedure, shortened: as §1
# CaRvs167-3 = target: CaRvs167-3
# Procedure, shortened: as §1
# CaSho1 = target: CaSho1
# Procedure, shortened: as §1
# CaSla1-D1-D2 = target: CaSla1-D1-D2
# Procedure, shortened: as §1
# CaSla1-D3 = target: CaSla1-D3
# Procedure, shortened: as §1
# ScAbp1 = target: ScAbp1
# Procedure, shortened: as §1
# ScBbc1 = target: ScBbc1
# Procedure, shortened: as §1
# ScBem1-D1 = target: ScBem1-D1
# Procedure, shortened: as §1
# ScBzz1-D1 = target: ScBzz1-D1
# Procedure, shortened: as §1
# ScBzz1-D2 = target: ScBzz1-D2
# Procedure, shortened: as §1
# ScCyk3 = target: ScCyk3
# Procedure, shortened: as §1
# ScFus1 = target: ScFus1
# Procedure, shortened: as §1
# ScHof1 = target: ScHof1
# Procedure, shortened: as §1
# ScHse1 = target: ScHse1
# Procedure, shortened: as §1
# ScLsb1 = target: ScLsb1
# Procedure, shortened: as §1
# ScLsb2 = target: ScLsb2
# Procedure, shortened: as §1
# ScLsb3 = target: ScLsb3
# Procedure, shortened: as §1
# ScLsb4 = target: ScLsb4
# Procedure, shortened: as §1
# ScMyo3 = target: ScMyo3
# Procedure, shortened: as §1
# ScMyo5 = target: ScMyo5
# Procedure, shortened: as §1
# ScNbp2 = target: ScNbp2
# Procedure, shortened: as §1
# ScPex13 = target: ScPex13
# Procedure, shortened: as §1
# ScRvs167 = target: ScRvs167
# Procedure, shortened: as §1
# ScSho1 = target: ScSho1
# Procedure, shortened: as §1
# ScSla1-D1-D2 = target: ScSla1-D1-D2
# Procedure, shortened: as §1
# ScSla1-D3 = target: ScSla1-D3
# Procedure, shortened: as §1
# SpAbp1-D1 = target: SpAbp1-D1
# Procedure, shortened: as §1
# SpBbc1 = target: SpBbc1
# Procedure, shortened: as §1
# SpBzz1-D1 = target: SpBzz1-D1
# Procedure, shortened: as §1
# SpBzz1-D2 = target: SpBzz1-D2
# Procedure, shortened: as §1
# SpCyk3 = target: SpCyk3
# Procedure, shortened: as §1
# SpHof1 = target: SpHof1
# Procedure, shortened: as §1
# SpHof1-2 = target: SpHof1-2
# Procedure, shortened: as §1
# SpHof1-3 = target: SpHof1-3
# Procedure, shortened: as §1
# SpHse1 = target: SpHse1
# Procedure, shortened: as §1
# SpLsb1 = target: SpLsb1
# Procedure, shortened: as §1
# SpLsb4 = target: SpLsb4
# Procedure, shortened: as §1
# SpMyo1 = target: SpMyo1
# Procedure, shortened: as §1
# SpNbp2 = target: SpNbp2
# Procedure, shortened: as §1
# SpPex13 = target: SpPex13
# Procedure, shortened: as §1
# SpRvs167 = target: SpRvs167
# Procedure, shortened: as §1
# SpSla1-D1-D2 = target: SpSla1-D1-D2
# Procedure, shortened: as §1
# SpSla1-D3 = target: SpSla1-D3
# Procedure, shortened: as §1
binder,measurement,setting,value
KNPRRQLQIPRQQPS,SPOT peptide array binding signal intensity,AgAbp1,242
same,SPOT peptide array binding signal intensity,AgBbc1,60.8
same,SPOT peptide array binding signal intensity,AgBem1-D1,73
same,SPOT peptide array binding signal intensity,AgBzz1-D1,77
same,SPOT peptide array binding signal intensity,AgBzz1-D2,44
same,SPOT peptide array binding signal intensity,AgCyk3,≤ 0
same,SPOT peptide array binding signal intensity,AgFus1,9.5
same,SPOT peptide array binding signal intensity,AgHof1,55.8
same,SPOT peptide array binding signal intensity,AgHse1,142
same,SPOT peptide array binding signal intensity,AgLsb1,100
same,SPOT peptide array binding signal intensity,AgLsb4,25
same,SPOT peptide array binding signal intensity,AgMyo5,7
same,SPOT peptide array binding signal intensity,AgNbp2,16.5
same,SPOT peptide array binding signal intensity,AgRvs167,2.67
same,SPOT peptide array binding signal intensity,AgSho1,≤ 0
same,SPOT peptide array binding signal intensity,AgSla1-D1-D2,44
same,SPOT peptide array binding signal intensity,AgSla1-D3,2.5
same,SPOT peptide array binding signal intensity,CaAbp1-D1,728
same,SPOT peptide array binding signal intensity,CaAbp1-D2,464
same,SPOT peptide array binding signal intensity,CaBbc1,218
same,SPOT peptide array binding signal intensity,CaBem1-D1,73
same,SPOT peptide array binding signal intensity,CaBzz1-D1,84
same,SPOT peptide array binding signal intensity,CaBzz1-D2,42
same,SPOT peptide array binding signal intensity,CaCyk3,7
same,SPOT peptide array binding signal intensity,CaFus1,208
same,SPOT peptide array binding signal intensity,CaHof1,≤ 0
same,SPOT peptide array binding signal intensity,CaHse1,1
same,SPOT peptide array binding signal intensity,CaLsb1,0.5
same,SPOT peptide array binding signal intensity,CaLsb4,51.5
same,SPOT peptide array binding signal intensity,CaMyo5,5
same,SPOT peptide array binding signal intensity,CaNbp2,333
same,SPOT peptide array binding signal intensity,CaRvs167,12
same,SPOT peptide array binding signal intensity,CaRvs167-3,11.8
same,SPOT peptide array binding signal intensity,CaSho1,47.5
same,SPOT peptide array binding signal intensity,CaSla1-D1-D2,148
same,SPOT peptide array binding signal intensity,CaSla1-D3,1.25
same,SPOT peptide array binding signal intensity,ScAbp1,146
same,SPOT peptide array binding signal intensity,ScBbc1,7.25
same,SPOT peptide array binding signal intensity,ScBem1-D1,29
same,SPOT peptide array binding signal intensity,ScBzz1-D1,47.5
same,SPOT peptide array binding signal intensity,ScBzz1-D2,8
same,SPOT peptide array binding signal intensity,ScCyk3,15
same,SPOT peptide array binding signal intensity,ScFus1,98
same,SPOT peptide array binding signal intensity,ScHof1,0.75
same,SPOT peptide array binding signal intensity,ScHse1,527
same,SPOT peptide array binding signal intensity,ScLsb1,162
same,SPOT peptide array binding signal intensity,ScLsb2,2
same,SPOT peptide array binding signal intensity,ScLsb3,132
same,SPOT peptide array binding signal intensity,ScLsb4,12
same,SPOT peptide array binding signal intensity,ScMyo3,2
same,SPOT peptide array binding signal intensity,ScMyo5,1
same,SPOT peptide array binding signal intensity,ScNbp2,173
same,SPOT peptide array binding signal intensity,ScPex13,≤ 0
same,SPOT peptide array binding signal intensity,ScRvs167,13.5
same,SPOT peptide array binding signal intensity,ScSho1,95
same,SPOT peptide array binding signal intensity,ScSla1-D1-D2,442
same,SPOT peptide array binding signal intensity,ScSla1-D3,21
same,SPOT peptide array binding signal intensity,SpAbp1-D1,306
same,SPOT peptide array binding signal intensity,SpBbc1,1
same,SPOT peptide array binding signal intensity,SpBzz1-D1,240
same,SPOT peptide array binding signal intensity,SpBzz1-D2,0.5
same,SPOT peptide array binding signal intensity,SpCyk3,1
same,SPOT peptide array binding signal intensity,SpHof1,126
same,SPOT peptide array binding signal intensity,SpHof1-2,11.5
same,SPOT peptide array binding signal intensity,SpHof1-3,266
same,SPOT peptide array binding signal intensity,SpHse1,260
same,SPOT peptide array binding signal intensity,SpLsb1,54.2
same,SPOT peptide array binding signal intensity,SpLsb4,129
same,SPOT peptide array binding signal intensity,SpMyo1,2
same,SPOT peptide array binding signal intensity,SpNbp2,53
same,SPOT peptide array binding signal intensity,SpPex13,5
same,SPOT peptide array binding signal intensity,SpRvs167,16.7
same,SPOT peptide array binding signal intensity,SpSla1-D1-D2,3.5
same,SPOT peptide array binding signal intensity,SpSla1-D3,2

# Reference: the supplement of paper PMC4466140
